Data from the supplement of paper PMC6331611.
± gives the standard deviation of the averaged measurements. In all, about 1,600 compounds were measured (“normalized growth (OD600, IQM-normalized) in LPM”: median about 1, lowest 2% from about 0.014 on). For the sample, the lowest values were picked, then their nearest neighbours and some compounds at random.

These compounds were tested on Salmonella enterica serovar Typhimurium SL1344 (assay: normalized growth (OD600, IQM-normalized) in LPM (fraction of plate interquartile mean); higher = more bacterial growth (less inhibition)). Settings: LPM pH 5.8; 10 µM; 16 h.

Row | SMILES | normalized growth
1 | Cl.N=C(N)NCCC[C@H](N)C(=O)O | 1 ± 0.042
2 | CNCC[C@H](Oc1cccc2ccccc12)c1cccs1 | 1.05 ± 0.046
3 | O=C(O)c1ccc(S(=O)(=O)N(Cl)Cl)cc1 | 0.999 ± 0.013
4 | CS(=O)(=O)c1ccc([C@@H](O)[C@@H](CF)NC(=O)C(Cl)Cl)cc1 | 0.0094 ± 0.00019
5 | CCCc1nc(C(C)(C)O)c(C(=O)OCc2oc(=O)oc2C)n1Cc1ccc(-c2ccccc2-c2nnn[nH]2)cc1 | 1.005 ± 0.0069
6 | CO[C@H]1C[C@@H]2CC[C@@H](C)[C@@](O)(O2)C(=O)C(=O)N2CCCC[C@H]2C(=O)O[C@H]([C@H](C)C[C@@H]2CC[C@@H](O)[C@H](OC)C2)CC(=O)[C@H](C)/C=C(\C)[C@@H](O)[C@@H](OC)C(=O)[C@H](C)C[C@H](C)/C=C/C=C/C=C/1C | 0.964 ± 0.048
7 | O=C(O)c1cn(C2CC2)c2cc(N3CCNCC3)c(F)cc2c1=O | 0.0145 ± 0.0063
8 | C[C@H]1COc2c(C3(N)CC3)c(F)cc3c(=O)c(C(=O)O)cn1c23 | 0.008373 ± 7.5e-05
9 | CN(C)[C@@H]1C(O)=C(C(N)=O)C(=O)[C@@]2(O)C(O)=C3C(=O)c4c(O)ccc(Cl)c4[C@@H](O)[C@H]3C[C@@H]12 | 0.00865 ± 0.00039
10 | Nc1ncn([C@@H]2O[C@H](CO)[C@@H](O)[C@H]2O)c(=O)n1 | 0.0134 ± 0.00024
11 | CC(=O)Nc1ncc([N+](=O)[O-])s1 | 0.899 ± 0.018
12 | Nc1nc(=O)[nH]cc1F | 0.742 ± 0.12
13 | CCCCCCNC(=O)n1cc(F)c(=O)[nH]c1=O | 0.007569 ± 7.1e-05
14 | CC1(C)[C@H]2CC[C@]1(CS(=O)(=O)O)C(=O)C2=Cc1ccc(C=C2C(=O)[C@@]3(CS(=O)(=O)O)CC[C@@H]2C3(C)C)cc1 | 0.989 ± 0.073
15 | O=c1[nH]cnc2c1ncn2[C@@H]1O[C@H](CO)[C@@H](O)[C@H]1O | 1.13 ± 0.034
16 | CC1COc2c(N3CCN(C)CC3)c(F)cc3c(=O)c(C(=O)O)cn1c23 (stereo not given) | 0.0109 ± 0.00084
17 | C/C=C(/C(=C/C)c1ccc(O)cc1)c1ccc(O)cc1 | 1.04 ± 0.035
18 | CN(C)[C@@H]1C(O)=C(C(=O)NCN2CCCC2)C(=O)[C@@]2(O)C(O)=C3C(=O)c4c(O)cccc4[C@@](C)(O)[C@H]3C[C@@H]12 | 0.854 ± 0.027
19 | O=S(=O)(O)CCSSCCS(=O)(=O)O | 1.02 ± 0.069
20 | N=C(N)c1ccc(N=NNc2ccc(C(=N)N)cc2)cc1 | 0.766 ± 0.035
21 | C=C1c2cccc(O)c2C(=O)C2=C(O)[C@]3(O)C(=O)C(C(N)=O)=C(O)[C@@H](N(C)C)[C@@H]3[C@@H](O)[C@H]12 | 0.0154 ± 0.00028
22 | CN1CCN(c2c(F)cc3c(=O)c(C(=O)O)cn4c3c2SCC4)CC1 | 0.02519 ± 0.00023

Row | SMILES | normalized growth
23 | COc1ccc(CN(CCN(C)C)c2ncccn2)cc1 | 1.11 ± 0.038
24 | COc1ccc(-c2cc(C(F)F)nn2-c2ccc(S(N)(=O)=O)cc2)cc1F | 1.01 ± 0.035
25 | CN(C)[C@@H]1C(O)=C(C(N)=O)C(=O)[C@@]2(O)C(O)=C3C(=O)c4c(O)ccc(Cl)c4[C@@](C)(O)[C@H]3C[C@@H]12 | 0.0113 ± 0.00051
26 | CCCCCCCCCCCCCCCC[N+](C)(C)C | 0.982 ± 0.038
27 | CC1=CC(=O)NS(=O)(=O)O1 | 0.928 ± 0.054
28 | O=c1[nH]c(=O)n([C@H]2C[C@H](O)[C@@H](CO)O2)cc1F | 0.0114 ± 0.00023
29 | CO[C@@]1(NC(=O)C(C(=O)O)c2ccc(O)cc2)C(=O)N2C(C(=O)O)=C(CSc3nnnn3C)CO[C@@H]21 (stereo not given in full) | 0.993 ± 0.045
30 | COCC1=C(C(=O)OC(C)OC(=O)OC(C)C)N2C(=O)[C@@H](NC(=O)/C(=N\OC)c3csc(N)n3)[C@H]2SC1 (stereo not given in full) | 1.034 ± 0.0056
31 | CO/N=C(\C(=O)N[C@@H]1C(=O)N2C(C(=O)O)=C(C[N+]3(C)CCCC3)CS[C@H]12)c1csc(N)n1 | 0.0232 ± 0.0056
32 | O=C(O)c1cn(-c2ccc(F)cc2)c2cc(N3CCNCC3)c(F)cc2c1=O | 0.0341 ± 0.0073
33 | CCn1cc(C(=O)O)c(=O)c2cc(F)c(N3CCNCC3)nc21 | 0.0514 ± 0.033
34 | CC(S)C(=O)NCC(=O)O (stereo not given) | 0.982 ± 0.071
35 | Clc1ccccc1CN1CCc2sccc2C1 | 1.02 ± 0.037
36 | Cc1cc(C2CCCCC2)n(O)c(=O)c1 | 0.183 ± 0.014
37 | CO/N=C1\CN(c2nc3c(cc2F)c(=O)c(C(=O)O)cn3C2CC2)CC1CN (stereo not given) | 0.0206 ± 0.00035
38 | CS(=O)(=O)c1ccc([C@@H](O)[C@@H](CO)NC(=O)C(Cl)Cl)cc1 | 0.934 ± 0.078
39 | CN1CCCC(n2nc(Cc3ccc(Cl)cc3)c3ccccc3c2=O)CC1 (stereo not given) | 1.04 ± 0.039
40 | C[C@@H]1CC2C3C[C@H](F)C4=CC(=O)C=C[C@]4(C)[C@@]3(F)[C@@H](O)C[C@]2(C)[C@@]1(O)C(=O)COC(=O)C(C)(C)C (stereo not given in full) | 1.04 ± 0.12
41 | CC(C)(Oc1ccc(C(=O)c2ccc(Cl)cc2)cc1)C(=O)O | 0.976 ± 0.024
42 | CCC(C)(C)C(=O)O[C@H]1C[C@@H](C)C=C2C=C[C@H](C)[C@H](CC[C@@H]3C[C@@H](O)CC(=O)O3)[C@H]21 | 0.777 ± 0.071
43 | CC1CCc2cc(F)cc3c(=O)c(C(=O)O)cn1c23 (stereo not given) | 0.0174 ± 0.0072
44 | CN(C)[C@@H]1C(O)=C(C(N)=O)C(=O)[C@@]2(O)C(O)=C3C(=O)c4c(O)cccc4[C@@](C)(O)[C@H]3C[C@@H]12 | 0.0127 ± 0.00026

Row | SMILES | normalized growth
45 | CCN(CC)CCNC(=O)COc1ccc(OC)cc1 | 0.869 ± 0.0096
46 | CC(=O)N[C@@H]([C@@H](O)[C@H](O)[C@H](O)CO)[C@@H](O)CC(=O)C(=O)O | 1 ± 0.065
47 | CN(C)CCN(Cc1ccccc1)c1ccccn1 | 0.906 ± 0.035
48 | COc1cc([C@@H]2c3cc4c(cc3[C@@H](O[C@@H]3O[C@@H]5CO[C@@H](c6cccs6)O[C@H]5[C@H](O)[C@H]3O)[C@H]3COC(=O)[C@H]23)OCO4)cc(OC)c1O | 0.882 ± 0.027
49 | CC(C)CCCC(C)N (stereo not given) | 1.05 ± 0.09
50 | O=c1[nH]cc(F)c(=O)[nH]1 | 0.0109 ± 0.0049
51 | CC(=O)NCCCCCC(=O)O | 1.11 ± 0.034
52 | COc1cccc(OC)c1C(=O)N[C@@H]1C(=O)N2[C@@H]1SC(C)(C)[C@@H]2C(=O)O | 1.12 ± 0.019
53 | CC(=O)OCC(=O)[C@@]1(O)CC[C@H]2[C@@H]3CCC4=CC(=O)CC[C@]4(C)[C@@]3(F)[C@@H](O)C[C@@]21C | 1.09 ± 0.11
54 | CCc1cn([C@H]2C[C@H](O)[C@@H](CO)O2)c(=O)[nH]c1=O | 0.664 ± 0.046
55 | C=C(NC(=O)C(=C)NC(=O)c1csc(C2=N[C@@H]3c4csc(n4)[C@H]4NC(=O)c5csc(n5)[C@H]([C@](C)(O)[C@@H](C)O)NC(=O)[C@H]5CSC(=N5)/C(=C/C)NC(=O)[C@H]([C@@H](C)O)NC(=O)c5csc(n5)[C@]3(CC2)NC(=O)[C@H](C)NC(=O)C(=C)NC(=O)[C@H](C)NC(=O)[C@H]([C@@H](C)CC)N[C@@H]2C=Cc3c([C@H](C)O)cc(nc3[C@H]2O)C(=O)O[C@@H]4C)n1)C(N)=O | 1 ± 0.09
56 | OCc1ccccc1O | 1.05 ± 0.04
57 | CCN(CC)CCc1nc(-c2ccccc2)no1 | 0.956 ± 0.062
58 | COc1cc(/C=C/C(=O)N2CCCCCCC2)cc(OC)c1OC | 0.961 ± 0.025
59 | O=c1cc[nH]c(=O)[nH]1 | 1.06 ± 0.04
60 | CCCCC(O)c1ccccc1 (stereo not given) | 0.984 ± 0.032
61 | O=C1C(CC[S+]([O-])c2ccccc2)C(=O)N(c2ccccc2)N1c1ccccc1 (stereo not given) | 1.097 ± 0.0059
62 | C[N+]1(C)[C@@H]2CC[C@H]1C[C@@H](OC(=O)C(O)c1ccccc1)C2 (stereo not given in full) | 0.976 ± 0.081
63 | C/C(=C\C(=O)OCCCCCCCCC(=O)O)C[C@@H]1OC[C@H](C[C@@H]2O[C@H]2[C@@H](C)[C@H](C)O)[C@@H](O)[C@H]1O | 0.00952 ± 0.00017
64 | CS(=O)(=O)c1ccc(C2=C(c3ccccc3)C(=O)OC2)cc1 | 1.07 ± 0.11
65 | CC=CC1=C(C(=O)O)N2C(=O)[C@@H](NC(=O)[C@H](N)c3ccc(O)cc3)[C@H]2SC1 | 1.04 ± 0.032
